# PLCb3 inh – human PLC-beta3 inhibitors, primary screen, biochemical, fluorescence; 1-phosphatidylinositol 4,5-bisphosphate phosphodiesterase beta-3 (Homo sapiens), Q01970; 370,000 tested, 0.18% active; inhibition, % at 12.2 µM; Purified PLC-beta3, fluorogenic substrate; AID 720704, 2013;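 note: 0% = median of compound wells on plate and 100% = full blocker control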
# DAGLB inh – DAGLB lipase inhibitors, primary screen, biochemical, fluorescence, HTS; AID 504411, 2011; inhibition, % at 5.17 µM; HEK293T DAGLB membrane lysate, EnzChek fluorogenic substrate; 340,000 tested, 0.059% active; Diacylglycerol lipase-beta (Homo sapiens), Q8NCG7; in the data active = inhibition above about 34%;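 note: 0% = enzyme with vehicle and 100% = wells lacking enzyme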
# PLC-gamma1 inh – PLC-gamma1 enzyme inhibitors, primary screen, biochemical, fluorescence, purified enzyme. inhibition, % at 12.2 µM. fluorogenic substrate. 1-phosphatidylinositol 4,5-bisphosphate phosphodiesterase gamma-1 (Homo sapiens), P19174. 370,000 tested, 0.84% active; in the data active = inhibition above about 9.5%
# HGIII-sPLA2 inh – human group III sPLA2 inhibitors, primary screen, biochemical, QFRET, BODIPY PC-A2 liposome substrate | Group 3 secretory phospholipase A2 (Homo sapiens), Q9NZ20 | QFRET BODIPY PC-A2 liposome hydrolysis, fluorescence | inhibition, % at 12.2 µM | 370,000 tested, 0.56% active;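 active = inhibition above mean plus 3 SD of compounds lying within the high and low control bounds, cut at about 19% in these data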;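 note: 0% = median of test compound wells and 100% = no enzyme DMSO wells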
# Target sequence (Q9NZ20 whole entry, looked up): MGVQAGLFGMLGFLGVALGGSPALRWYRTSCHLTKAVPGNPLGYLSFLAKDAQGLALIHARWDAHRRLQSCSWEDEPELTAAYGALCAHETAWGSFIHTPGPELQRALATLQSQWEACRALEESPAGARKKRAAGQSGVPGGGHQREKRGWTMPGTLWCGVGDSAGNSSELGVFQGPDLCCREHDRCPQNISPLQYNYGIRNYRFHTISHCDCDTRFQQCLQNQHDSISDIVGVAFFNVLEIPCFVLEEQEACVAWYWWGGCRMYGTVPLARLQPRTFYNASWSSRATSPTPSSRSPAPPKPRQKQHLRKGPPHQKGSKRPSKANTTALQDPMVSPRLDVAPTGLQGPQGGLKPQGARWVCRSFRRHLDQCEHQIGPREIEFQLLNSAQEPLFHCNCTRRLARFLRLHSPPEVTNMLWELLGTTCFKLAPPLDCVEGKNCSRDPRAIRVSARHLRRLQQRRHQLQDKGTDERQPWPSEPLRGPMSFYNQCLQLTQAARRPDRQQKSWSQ
# PLCgamma1 ctr – PLC-gamma1 enzyme inhibitors, counter-screen for PLC-beta3 inhibitor project, biochemical, fluorescence; purified PLC-gamma1, fluorogenic substrate; 3,300 tested, 3.1% active; shares compounds with PLC-gamma1 inh; inhibition, % at 12.3 µM; in the data active = inhibition above about 9.5%
# PLCbeta3 conf – PLC-beta3 inhibitor confirmation, biochemical, fluorescence, purified enzyme | shares compounds with PLC-gamma1 inh | fluorogenic substrate fluorescence | inhibition, % at 12.3 µM | 3,300 tested, 1% active
# Active calls of the source: *; / = no result shown. Shown are actives, neighbours in structure and some others; about 1.5% of the full set was active somewhere. Cut-off read from the data, not from the text of the source, unless noted: active = inhibition above about 11%; inactive = the rest.
SMILES,PLCb3 inh,DAGLB inh,PLC-gamma1 inh,HGIII-sPLA2 inh,PLCgamma1 ctr,PLCbeta3 conf
O=C(NCC(c1ccccc1)c1ccccc1)[C@H](Cc1ccccc1)NC1(C(=O)NC2CCCCC2)CCC1,2.6,/,-1.5,-3.6,/,/
COC(=O)c1cc(S(=O)(=O)N2CCOCC2)c(Cl)cc1N1CCOCC1,0.8,-0.8,-3.0,5.3,/,/
O=C1c2ccccc2-c2onc3ccc(N4CCCC4)c1c23,-89.9,-46.6,-72.0,-43.1,/,/
COc1ccc([N+](=O)[O-])cc1NC(=O)CSCc1ccc(Br)cc1,4.9,-1.9,10.6*,3.3,-2.9,-2.5
CC(C)NC(=O)CCn1nnc(-c2cccs2)n1,1.4,/,1.0,4.3,/,/
CN(C(=O)COc1ccccc1C(=O)NCCOc1ccccc1)c1ccccc1,16.9*,-3.8,15.1*,5.0,6.0,11.6*
NC(=O)c1c(N)[nH]c(C(=O)c2ccccc2)c1-c1cccc2ccccc12,-34.0,/,-26.7,-1.1,/,/
O=C(CNC(=O)C1CCCCC1)Nc1cc(Cl)ccc1Cl,7.9,-3.3,11.4*,2.9,-1.9,2.8
Cc1ccc(-c2c[n+](CC(=O)Nc3ccccc3C)c3n2CCC3)cc1,-5.3,1.4,9.8*,14.2,-1.2,2.4
CC1CCN(C(=O)c2ccc3c(c2NCCO)C(=O)c2ccccc2C3=O)CC1,15.1*,31.8,10.2*,5.7,8.5,8.3
CCCNC(=O)c1cc2c(C(F)(F)F)nn(C)c2s1,1.0,-3.3,13.1*,1.3,-4.8,-0.8
COCC(=O)Nc1ccccc1C(=O)Nc1ccc(OC)cc1,1.2,-0.4,10.8*,1.7,-7.3,-0.6
COc1ccc(C(=O)OCC(=O)NC2CC2)cc1S(=O)(=O)N1CCOCC1,6.2,0.4,9.6*,0.1,-4.9,-0.3
O=C(Cn1cnc2sc(-c3ccccc3)cc2c1=O)NCc1ccccc1,3.8,-2.9,9.5*,5.5,-37.0,-84.1
COc1cccc(C(=O)NCCN2C(=O)S/C(=C/c3cccs3)C2=O)c1OC,-7.0,-0.7,-0.3,-4.3,/,/
COc1cc(C(=O)NCCN2C(=O)S/C(=C\c3cccs3)C2=O)cc(OC)c1OC,0.6,-0.9,10.2*,5.7,0.8,1.9
CC(C)(C)c1cc(C(=O)NNC(=O)Nc2ccccc2)n(Cc2ccccc2)n1,10.5,-4.0,12.4*,-8.6,16.9*,18.5*
O=c1c2ccccc2c(C=NCc2ccccn2)c(O)n1-c1ccccc1,-13.0,-1.2,-9.9,1.1,/,/
CCOC(=O)[C@]12CCCC3=C1N(CCC3)C(=O)[C@@H](CC(=O)NCc1cccc(C(F)(F)F)c1)C2,0.5,/,-0.6,0.1,/,/
CCCNC(=S)N1CCC(C(=O)c2ccc(Cl)cc2)CC1,-2.8,-1.3,1.2,16.7,/,/
CCc1ccc(OCC(=O)Nc2ccc3c(c2)OCCO3)cc1,-1.3,-13.3,9.5*,2.9,-5.5,-4.1
C#CCN1CC(N(C)CCCO)CS1(=O)=O (stereo not drawn),0.6,/,1.1,6.6,/,/
O=C(NCCc1ccc(Cl)cc1Cl)c1cncc(Br)c1,-0.3,-1.4,10.7*,8.4,-5.7,-1.8
CCOC(=O)c1ccccc1NC(=O)COC(=O)c1ccc(C)c(S(=O)(=O)N2CCOCC2)c1,1.1,-0.7,0.2,2.5,/,/
Cc1cccc(C2Nc3ccccc3C(=O)N2NC(=O)c2ccc([N+](=O)[O-])cc2)n1 (stereo not drawn),2.0,-2.1,2.2,3.0,/,/
SMILES,PLCb3 inh,DAGLB inh,PLC-gamma1 inh,HGIII-sPLA2 inh,PLCgamma1 ctr,PLCbeta3 conf
CC(C)c1cc(=O)n2[nH]c(SCc3ccccc3Cl)nc2n1,-4.8,4.7,13.0*,8.3,-3.3,-1.6
O=C1C=C(NCCc2cc(Br)c(O)c(Br)c2)C(=O)c2ncccc21,5.7,5.5,11.7*,-8.0,6.7,1.2
CCC/C(O)=C1\C(=O)CCCC1=NC(C)C(=O)O (stereo not drawn),6.9,1.9,9.8*,-0.8,-8.0,-2.4
CN1Cc2nnn(Cc3ccccc3)c2-c2cc(N3CCCCC3)ccc2S1(=O)=O,-421.1,/,-379.9,0.4,/,/
Cc1ccc(C(=O)OCC(=O)Nc2ccccc2C(F)(F)F)cc1S(=O)(=O)N1CCOCC1,10.9*,0.0,5.9,11.7,-5.7,-2.9
NC1=C(Br)C(=O)c2ncccc2C1=O,5.7,-5.5,9.5*,10.5,6.4,4.8
COc1ccc2c(c1)CN1CN(C3CCCC3)S(=O)(=O)CC21 (stereo not drawn),-15.6,/,-10.5,-1.6,/,/
CC/C(C)=N\NC(=O)CNC(=O)c1ccc(Cl)cc1Cl,-2.2,1.4,-3.8,2.2,/,/
Cc1c(CCOC(=O)C23CC4CC(CC(C)(C4)C2)C3)sc[n+]1CC(=O)c1ccccc1,2.1,2.6,12.1*,4.2,0.6,1.1
O=C(NCCNC(=O)c1cc(OCC(F)(F)F)ccc1OCC(F)(F)F)Nc1ccc(Cl)cc1,4.9,/,3.9,1.7,/,/
CCOc1ccc(NC(=O)c2cccc(NC3=NC4CS(=O)(=O)CC4S3)c2)cc1 (stereo not drawn),4.0,4.7,9.9*,4.5,6.4,2.1
CCN(CC(=O)Nc1cc(Cl)ccc1C)C(=O)C1CC1,0.7,-0.1,14.0*,2.8,-7.7,-3.8
CNC(=S)NNc1nc(-c2ccccc2)c2cc(Cl)ccc2n1,-11.9,-1.1,-0.6,13.1,/,/
CC1Cn2c(Cc3ccccc3)nnc2S1 (stereo not drawn),14.3*,/,8.0,7.8,-1.2,3.1
COc1ccc(S(=O)(=O)NC2CCCC2)cc1Br,-1.4,-2.5,0.3,-3.1,/,/
COc1ccc(NC(=O)c2ccccc2NC(=O)COc2ccccc2)cc1,3.3,-0.6,4.2,5.5,/,/
COc1ccc(CCN(C(=O)C(F)(F)F)C(C(=O)NC2CCCCC2)c2ccc(C)s2)cc1 (stereo not drawn),7.5,0.1,10.6*,1.6,0.6,-4.4
O=C(NCCc1ccccc1)C1CCC(=O)N(Cc2cccc(C(F)(F)F)c2)C1 (stereo not drawn),-7.0,-0.8,5.3,2.7,/,/
Cc1sc2ccccc2c1CNC[C@H]1O[C@@H](n2cnc(C(N)=O)n2)[C@H](O)[C@@H]1O,2.7,-1.7,9.8*,7.1,-4.1,-3.1

# Assay outcomes: PubChem, The Scripps Research Institute Molecular Screening Center
